PubChem BioAssay (Tox21)
“And” between values parts separate entries of the source, which are not always exact repeats. Identical values can stand only once. Results filed as inconclusive are left out. Some structures have more than one record in an assay (separate samples or runs), and their calls can disagree. The source made the active and inactive calls. Unless noted, calls come from the whole dose curve; as a rule, active = well fitted curve in the direction sought with a large enough effect in the repeat runs; inconclusive = weak or mixed curves; inactive = no such curve, though single readings can be large; an effect the other way counts as inactive or inconclusive.

Columns and labels:
[1] = biological target: Estrogen receptor beta (Homo sapiens) (UniProt Q92731); test: qHTS assay to identify small molecule agonists of the estrogen receptor beta (ER-beta) signaling pathway (AID 1259377; active = well fitted activation curve with a large enough effect in the signal ratio in the repeat runs, not every such curve was filed as active; the % refers to the signal ratio)
Chain of Estrogen receptor beta (Homo sapiens) (Q92731 whole entry, looked up): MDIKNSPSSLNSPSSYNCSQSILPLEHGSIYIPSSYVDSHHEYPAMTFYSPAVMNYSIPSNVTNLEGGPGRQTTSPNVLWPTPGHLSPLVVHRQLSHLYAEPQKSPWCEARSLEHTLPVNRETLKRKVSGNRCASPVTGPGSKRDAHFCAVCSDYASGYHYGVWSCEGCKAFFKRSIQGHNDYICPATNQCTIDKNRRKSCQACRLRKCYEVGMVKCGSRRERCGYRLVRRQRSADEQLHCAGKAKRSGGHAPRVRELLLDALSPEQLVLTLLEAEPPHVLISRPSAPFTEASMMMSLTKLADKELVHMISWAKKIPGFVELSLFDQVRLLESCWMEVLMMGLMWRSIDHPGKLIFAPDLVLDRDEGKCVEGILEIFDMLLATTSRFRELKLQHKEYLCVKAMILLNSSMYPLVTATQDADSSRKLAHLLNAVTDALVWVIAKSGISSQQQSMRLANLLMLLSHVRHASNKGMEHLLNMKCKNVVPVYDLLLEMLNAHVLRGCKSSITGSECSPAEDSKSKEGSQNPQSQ
Method in brief: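 HEK293T ER-beta-UAS-bla; 2% charcoal-stripped FBS; cells pre-incubated 6 hr, compound 16 hr, 37C/5% CO2; LiveBLAzer B/G FRET substrate 2 h RT; fluorescence intensity read.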

[2] = biological target: Estrogen receptor beta (Homo sapiens) (UniProt Q92731); test: qHTS assay to identify small molecule antagonists of the estrogen receptor beta (ER-beta) signaling pathway (AID 1259378; active = well fitted inhibition curve with a large enough effect in the signal ratio in the repeat runs, not every such curve was filed as active; the % refers to the signal ratio; note: potency is the fitted concentration of half-maximal effect)
Method in brief: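 ER-beta-UAS-bla HEK293T cells in 2% charcoal-stripped FBS medium treated with compound plus 1nM final 17-beta-estradiol for 16 hr at 37C. Beta-lactamase reporter read by FRET substrate fluorescence after 2 hours at room temperature.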

[3] = qHTS assay to identify small molecule agonists of the androgen receptor (AR) signaling pathway in the presence of an antagonist - cell viability counter screen (AID 1259379); note: nearly all actives have a fitted effect of over 25% in size; note: potency is the fitted concentration of half-maximal effect
Method in brief: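 Fluorescence from CellTiter-Fluor, added after 15 hr and read 1 hr later, gave cell viability. Cells were MDA-kb2 exposed to compounds (15 concentrations) in the presence of 3.0uM nilutamide at 37C, 0% CO2.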

[4] = qHTS assay to identify small molecule agonists of the estrogen receptor beta (ER-beta) signaling pathway - cell viability counter screen (AID 1259380); note: nearly all actives have a fitted effect of over 30% in size; note: potency is the fitted concentration of half-maximal effect
Method in brief: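 Same-well viability counter screen. Cells: ER-beta-UAS-bla HEK293T, plated 6 hr before compound, in 2% charcoal-stripped FBS. Compound exposure 16 hr, 37C; viability by CellTiter-Glo luminescence after 30 min at room temperature.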

[5] = biological target: Androgen receptor (Homo sapiens) (UniProt P10275); test: qHTS assay to identify small molecule agonists of the androgen receptor (AR) signaling pathway in the presence of an antagonist (AID 1259381; calls by dose curve; note: nearly all actives have a fitted effect of over 15% in size)
Chain of Androgen receptor (Homo sapiens) (P10275 whole entry, looked up): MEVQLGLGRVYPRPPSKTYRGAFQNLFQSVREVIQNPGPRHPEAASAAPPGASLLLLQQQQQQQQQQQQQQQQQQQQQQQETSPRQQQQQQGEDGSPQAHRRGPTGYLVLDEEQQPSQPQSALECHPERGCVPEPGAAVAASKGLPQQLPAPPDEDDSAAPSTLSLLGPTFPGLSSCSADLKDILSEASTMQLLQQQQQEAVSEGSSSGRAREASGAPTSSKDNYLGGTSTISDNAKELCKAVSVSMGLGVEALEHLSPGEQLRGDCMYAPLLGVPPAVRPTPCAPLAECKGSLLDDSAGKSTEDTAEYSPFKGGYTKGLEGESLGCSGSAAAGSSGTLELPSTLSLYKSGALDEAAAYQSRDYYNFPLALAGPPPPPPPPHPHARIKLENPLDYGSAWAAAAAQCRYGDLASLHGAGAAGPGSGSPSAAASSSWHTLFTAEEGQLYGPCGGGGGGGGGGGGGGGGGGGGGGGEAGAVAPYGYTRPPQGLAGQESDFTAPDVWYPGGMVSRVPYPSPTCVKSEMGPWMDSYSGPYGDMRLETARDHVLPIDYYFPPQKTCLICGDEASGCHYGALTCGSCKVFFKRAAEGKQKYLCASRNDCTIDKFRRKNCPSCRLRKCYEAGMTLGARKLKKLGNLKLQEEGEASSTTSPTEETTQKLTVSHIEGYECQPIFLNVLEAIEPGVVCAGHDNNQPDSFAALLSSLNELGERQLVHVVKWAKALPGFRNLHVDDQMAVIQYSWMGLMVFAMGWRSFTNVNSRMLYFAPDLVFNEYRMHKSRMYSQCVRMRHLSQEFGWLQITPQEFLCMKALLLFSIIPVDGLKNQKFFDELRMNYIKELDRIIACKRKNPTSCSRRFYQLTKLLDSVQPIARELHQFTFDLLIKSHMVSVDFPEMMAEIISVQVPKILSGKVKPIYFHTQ
Method in brief: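 Cells are MDA-kb2 (human breast carcinoma, MMTV-luc, AR/GR responsive). Nilutamide is present at 3.0uM final throughout; compounds are added at 15 concentrations and incubated 16hr at 37C before ONE-Glo luminescence detection.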

[6] = qHTS assay to identify small molecule antagonists of the estrogen receptor beta (ER-beta) signaling pathway - cell viability counter screen (AID 1259382); note: nearly all actives have a fitted effect of over 55% in size; note: potency is the fitted concentration of half-maximal effect
Method in brief: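 Following a 6 hr plating period, HEK293T cells carrying a UAS-driven beta-lactamase reporter under ER-beta control received compounds and 1nM E2 (final). After 16 hr at 37C and 2 hr substrate loading, CellTiter-Glo luminescence indicated viability.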

[7] = qHTS assay to identify small molecule agonists or antagonists of the thyroid stimulating hormone receptor (TSHR) signaling pathway - wild type cell line counter screen (AID 1259384; calls by dose curve)
Method in brief: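 Wild-type Hek293 cells, 800/well, 18 h at 37C, then compound with Ro20-1724 for 30 min RT. cAMP by HTRF (cAMP-d2/anti-cAMP cryptate), 1 h RT, fluorescence read. 15 concentrations, triplicates.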

[8] = biological target: Thyrotropin receptor (Homo sapiens) (UniProt P16473); test: qHTS assay to identify small molecule antagonists of the thyroid stimulating hormone receptor (TSHR) signaling pathway (AID 1259385; calls by dose curve; note: nearly all actives have a fitted effect of over 20% in size; note: potency is the fitted concentration of half-maximal effect)
Chain of Thyrotropin receptor (Homo sapiens) (P16473 whole entry, looked up): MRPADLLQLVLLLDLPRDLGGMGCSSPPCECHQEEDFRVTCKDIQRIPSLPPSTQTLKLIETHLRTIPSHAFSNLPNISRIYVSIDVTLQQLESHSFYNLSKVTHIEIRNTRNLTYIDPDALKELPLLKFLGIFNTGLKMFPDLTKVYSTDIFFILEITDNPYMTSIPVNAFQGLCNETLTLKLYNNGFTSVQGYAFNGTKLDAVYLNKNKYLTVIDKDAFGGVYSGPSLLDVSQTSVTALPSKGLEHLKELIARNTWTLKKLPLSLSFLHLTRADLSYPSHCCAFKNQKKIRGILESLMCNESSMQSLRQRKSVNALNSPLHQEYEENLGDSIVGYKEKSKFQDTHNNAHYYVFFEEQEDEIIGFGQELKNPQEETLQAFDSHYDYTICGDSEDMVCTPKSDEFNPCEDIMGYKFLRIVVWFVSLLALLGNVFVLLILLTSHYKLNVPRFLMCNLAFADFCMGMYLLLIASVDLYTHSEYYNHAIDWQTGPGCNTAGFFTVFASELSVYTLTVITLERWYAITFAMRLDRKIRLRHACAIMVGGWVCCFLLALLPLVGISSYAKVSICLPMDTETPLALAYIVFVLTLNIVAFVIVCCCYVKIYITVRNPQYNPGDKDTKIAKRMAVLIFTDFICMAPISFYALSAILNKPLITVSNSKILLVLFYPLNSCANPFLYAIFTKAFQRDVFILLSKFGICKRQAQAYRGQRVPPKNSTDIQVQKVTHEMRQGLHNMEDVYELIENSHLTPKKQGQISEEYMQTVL
Method in brief: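 TSHR-HEK293 cells (800/well) plated 18 h, then compounds with Ro20-1724 and TSH at 1.5 ng/mL final, 30 min at room temperature. cAMP quantified by HTRF (cAMP-d2/anti-cAMP-cryptate, 1 h); 15 concentrations in triplicate.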

[9] = biological target: Progesterone receptor (Homo sapiens) (UniProt P06401); test: qHTS assay to identify small molecule antagonists of the progesterone receptor (PR) signaling pathway (AID 1346795; active = well fitted inhibition curve with a large enough effect in the signal ratio in the repeat runs, not every such curve was filed as active; the % refers to the signal ratio; note: potency is the fitted concentration of half-maximal effect)
Chain of Progesterone receptor (Homo sapiens) (P06401 whole entry, looked up): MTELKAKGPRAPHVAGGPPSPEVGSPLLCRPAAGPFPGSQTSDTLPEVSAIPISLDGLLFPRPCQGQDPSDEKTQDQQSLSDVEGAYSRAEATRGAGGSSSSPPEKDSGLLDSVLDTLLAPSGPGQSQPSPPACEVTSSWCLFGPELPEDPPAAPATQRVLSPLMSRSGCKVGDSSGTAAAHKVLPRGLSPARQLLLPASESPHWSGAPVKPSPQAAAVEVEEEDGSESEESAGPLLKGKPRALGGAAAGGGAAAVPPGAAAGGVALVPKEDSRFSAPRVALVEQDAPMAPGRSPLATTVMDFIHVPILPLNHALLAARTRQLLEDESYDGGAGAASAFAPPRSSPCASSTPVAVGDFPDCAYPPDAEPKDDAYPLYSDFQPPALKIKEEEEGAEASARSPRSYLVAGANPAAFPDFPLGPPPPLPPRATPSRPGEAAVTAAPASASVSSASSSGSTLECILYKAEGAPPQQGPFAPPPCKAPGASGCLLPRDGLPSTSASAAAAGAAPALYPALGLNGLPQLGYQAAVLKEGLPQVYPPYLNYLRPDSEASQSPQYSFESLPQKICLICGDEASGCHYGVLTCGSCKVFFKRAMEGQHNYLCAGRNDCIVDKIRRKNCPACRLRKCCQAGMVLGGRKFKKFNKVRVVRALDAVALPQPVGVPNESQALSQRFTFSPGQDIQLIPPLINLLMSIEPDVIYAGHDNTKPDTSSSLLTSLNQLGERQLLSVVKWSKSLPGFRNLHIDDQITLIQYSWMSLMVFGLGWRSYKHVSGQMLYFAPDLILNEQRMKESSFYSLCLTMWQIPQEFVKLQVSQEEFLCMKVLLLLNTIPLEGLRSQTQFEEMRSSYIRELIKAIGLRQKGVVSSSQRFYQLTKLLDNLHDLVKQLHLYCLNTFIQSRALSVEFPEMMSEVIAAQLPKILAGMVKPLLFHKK
Method in brief: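 Read-out is fluorescence from the LiveBLAzer B/G FRET substrate, cleaved by a UAS-controlled beta-lactamase in PR-UAS-bla HEK293T cells after 16 hr exposure to compound plus 1 nM promegestone (final), followed by 2 hr at room temperature.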

[10] = qHTS assay to identify small molecule antagonists of the progesterone receptor (PR) signaling pathway - cell viability counter screen (AID 1346798); note: nearly all actives have a fitted effect of over 50% in size; note: potency is the fitted concentration of half-maximal effect
Method in brief: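 HEK293T PR-UAS-bla, 2% charcoal-stripped FBS; 4 hr pre-plate; cpd + R5020, 16 h 37C; LiveBLAzer read first; then CellTiter-Glo 30 min RT, luminescence.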

[11] = qHTS assay to identify small molecule agonists of the progesterone receptor (PR) signaling pathway - cell viability counter screen (AID 1346799; calls by dose curve; note: nearly all actives have a fitted effect of over 45% in size; note: potency is the fitted concentration of half-maximal effect)
Method in brief: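 Luminescence from CellTiter-Glo, added after the beta-lactamase FRET read in the same wells, gave cytotoxicity in PR-UAS-bla HEK293T cells treated with compounds for 16 hr at 37C.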

[12] = qHTS assay to identify small molecule antagonists of the TGF-beta/Smad signaling pathway - cell viability counter screen (AID 1346824); note: nearly all actives have a fitted effect of over 50% in size; note: potency is the fitted concentration of half-maximal effect
Method in brief: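 SBE-bla HEK 293T cells, incubated overnight, then compound plus 0.25 ng/mL TGF-beta1 (stock added) for 5 hr at 37 C. Viability was read in the same wells by CellTiter-Glo luminescence after 30 min at room temperature.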

[13] = qHTS assay to identify small molecule agonists of the TGF-beta/Smad signaling pathway - cell viability counter screen (AID 1346829); note: top concentration of the series differs between compounds; nearly all actives have a fitted effect of over 45% in size
Method in brief: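 Luminescence from CellTiter-Glo, read after a 30 min room-temperature incubation, gives cell viability of SBE-bla HEK 293T cells treated 5 hr with compounds at 37 C.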

[14] = qHTS assay to identify small molecule agonists of the TGF-beta/Smad signaling pathway (AID 1346859; active = well fitted activation curve with a large enough effect in the signal ratio in the repeat runs, not every such curve was filed as active; the % refers to the signal ratio; note: series mostly up to about 77 µM)
Method in brief: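 SBE-bla HEK 293T, 4,000 cells/well, plated o/n; cpd in DMSO, 5 hr, 37 C/5% CO2; B/G FRET substrate 2 hr RT; ex 405, em 460/530 nm.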

[15] = biological target: Thyrotropin-releasing hormone receptor (Homo sapiens) (UniProt P34981); test: qHTS assay to identify small molecule antagonists of the thyrotropin-releasing hormone receptor (TRHR) signaling pathway (AID 1346877; active = well fitted inhibition curve with a large enough effect in the repeat runs, not every such curve was filed as active; note: series mostly up to about 51 µM)
Chain of Thyrotropin-releasing hormone receptor (Homo sapiens) (P34981 whole entry, looked up): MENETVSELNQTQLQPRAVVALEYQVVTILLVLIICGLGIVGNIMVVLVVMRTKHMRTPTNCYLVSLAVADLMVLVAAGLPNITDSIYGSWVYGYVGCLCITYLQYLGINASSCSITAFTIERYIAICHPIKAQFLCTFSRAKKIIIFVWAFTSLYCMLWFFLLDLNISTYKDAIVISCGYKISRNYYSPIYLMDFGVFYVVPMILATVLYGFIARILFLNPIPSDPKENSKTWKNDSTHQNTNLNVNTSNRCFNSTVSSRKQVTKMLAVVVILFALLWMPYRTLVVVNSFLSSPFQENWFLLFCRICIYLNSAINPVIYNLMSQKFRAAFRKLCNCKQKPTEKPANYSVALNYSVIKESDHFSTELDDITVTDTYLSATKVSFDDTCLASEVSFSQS
Method in brief: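 Cells (TRHR-HEK293) are plated and kept 18 h at 37 °C/5% CO2. A calcium-sensitive dye is added for 2 h, compound follows for 5 min at room temperature, and TRH is then given at 1 nM final.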

[16] = biological target: Thyrotropin-releasing hormone receptor (Homo sapiens) (UniProt P34981); test: qHTS assay to identify small molecule agonists of the thyrotropin-releasing hormone receptor (TRHR) signaling pathway (AID 1346891; calls by dose curve; note: series mostly up to about 58 µM)
Method in brief: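 Intracellular calcium rise, read as fluorescence every second for 3 min, served as the agonist signal in dye-loaded HEK293 cells expressing TRHR; each compound ran at 15 concentrations in triplicate.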

[17] = Human pregnane X receptor (PXR) small molecule agonists, qHTS cell viability counter screen (AID 1346977); note: nearly all actives have a fitted effect of over 50% in size; note: potency is the fitted concentration of half-maximal effect
Method in brief: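 PXR-Luc HepG2, 2,000 cells/well, 5% charcoal-stripped FBS; 5hr settle; cpd 24hr, 37C/5% CO2; CellTiter-Fluor at 23hr, read 1hr later (fluorescence).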

[18] = qHTS assay to identify small molecule agonists of the estrogen receptor alpha (ER-alpha) signaling pathway in the presence of an antagonist - cell viability counter screen (AID 1259386);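 note: cells exposed to compounds for 22 h at 37 °C before the viability read; nearly all actives have a fitted effect of over 30% in size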; note: potency is the fitted concentration of half-maximal effect
Method in brief: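 Cells are starved of estrogens for 5 days in charcoal-stripped serum, seeded for 24hr and co-treated with ICI-182,780 (10.0nM final) and test compounds. After 22hr at 37C, viability is read as CellTiter-Fluor fluorescence.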

[19] = biological target: Progesterone receptor (Homo sapiens) (UniProt P06401); test: qHTS assay to identify small molecule agonists of the progesterone receptor (PR) signaling pathway (AID 1346784; calls by dose curve; note: nearly all actives have a fitted effect of over 30% in size)
Method in brief: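 Beta-lactamase reporter read-out: after 16 hr compound treatment at 37C and a further 2 hr at room temperature with LiveBLAzer B/G FRET substrate, fluorescence was measured in PR-UAS-bla HEK 293T cells grown in 2% charcoal-stripped serum.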

[20] = biological target: Estrogen receptor (Homo sapiens) (UniProt P03372); test: qHTS assay to identify small molecule agonists of the estrogen receptor alpha (ER-alpha) signaling pathway in the presence of an antagonist (AID 1259383; calls by dose curve; note: top concentration of the series differs between compounds; nearly all actives have a fitted effect of over 15% in size)
Chain of Estrogen receptor (Homo sapiens) (P03372 whole entry, looked up): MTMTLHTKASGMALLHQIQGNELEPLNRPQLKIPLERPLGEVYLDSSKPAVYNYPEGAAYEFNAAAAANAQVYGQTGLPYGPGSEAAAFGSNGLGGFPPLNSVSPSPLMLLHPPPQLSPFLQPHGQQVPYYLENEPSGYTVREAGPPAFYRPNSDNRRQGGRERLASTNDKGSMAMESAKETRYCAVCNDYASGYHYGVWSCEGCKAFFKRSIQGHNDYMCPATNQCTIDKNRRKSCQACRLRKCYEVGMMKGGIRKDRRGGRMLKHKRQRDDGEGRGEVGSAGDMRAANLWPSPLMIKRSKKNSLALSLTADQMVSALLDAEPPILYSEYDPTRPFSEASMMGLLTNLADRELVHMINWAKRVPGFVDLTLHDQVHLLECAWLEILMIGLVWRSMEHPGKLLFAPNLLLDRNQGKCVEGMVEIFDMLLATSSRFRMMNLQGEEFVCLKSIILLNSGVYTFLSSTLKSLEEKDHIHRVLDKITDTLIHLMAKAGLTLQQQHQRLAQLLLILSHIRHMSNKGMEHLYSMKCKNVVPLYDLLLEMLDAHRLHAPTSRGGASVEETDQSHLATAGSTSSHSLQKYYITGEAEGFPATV
Method in brief: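 Cells are hormone-deprived for 5 days (charcoal-stripped FBS, no phenol red), plated for 24hr, spiked with 10.0nM ICI-182,780, then dosed at 15 concentrations. After 22hr at 37C, ONE-Glo luminescence reports ERE-luciferase activity.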

Measured: Potency

O=C(N[C@H]1CN2CCC1CC2)c1ccc2c(c1)OCCO2
not listed: [18] | [19] | [20]
inactive: all other assays above

NP(N)(=O)NC(=O)c1ccc(F)cc1
not listed: [9] | [20]
inactive: all other assays above

COCc1cnc(C2=NC(C)(C(C)C)C(=O)N2)c(C(=O)O)c1 (configuration not stated)
not listed: [10] | [11]
inactive: all other assays above

C[CH2][Hg][S]c1ccccc1C(=O)O
inactive: [1] | [5] | [13]
active: [2] 3.35 µM | [3] 10.9 µM and 13.3 µM | [4] 2.17 µM and 5.31 µM | [6] 2.43 µM and 5.31 µM | [8] 13.7 µM and 29.8 µM | [18] 13.7 µM and 21.1 µM | [9] 1.54 µM and 3.35 µM | [10] 2.73 µM and 6.68 µM | [11] 1.93 µM and 6.68 µM | [12] 43.6 µM and 19 µM | [17] 3.44 µM and 6.68 µM

CN[C@@H](C)[C@H](O)c1ccccc1
not listed: [5] | [13] | [18]
inactive: all other assays above

CCCCC(CC)COC(=O)c1c(Br)c(Br)c(Br)c(Br)c1C(=O)OCC(CC)CCCC (configuration not stated)
not listed: [5] | [10] | [13] | [19]
inactive: all other assays above

CC(O)CN1CCN(CC(=O)[O-])CCN(CC(=O)[O-])CCN(CC(=O)[O-])CC1.[Gd+3] (configuration not stated)
not listed: [5] | [9] | [10] | [19]
inactive: all other assays above

CCCCNC(=O)OCC#CI
60.8 µM (active) and inactive: [4]
active: [3] 60.8 µM and 68.6 µM | [17] 35.5 µM and 27.3 µM
not listed: [5] | [7] | [18]
inactive: all other assays above

CCOP(=S)(OCC)Oc1ccc(S(C)=O)cc1 (configuration not stated)
not listed: [5]
inactive: all other assays above

C=CC(=O)NC(C)(C)CC(C)=O
not listed: [5] | [7] | [8] | [18]
inactive: all other assays above

Cc1cnc(C2=NC(C)(C(C)C)C(=O)N2)c(C(=O)O)c1 (configuration not stated)
inactive: all assays above

CCCCCBr
not listed: [8] | [18]
inactive: all other assays above

COP(=O)(OC)OC(Br)C(Cl)(Cl)Br (configuration not stated)
not listed: [20]
inactive: all other assays above

CCCN(CCC)c1c([N+](=O)[O-])cc(C(C)C)cc1[N+](=O)[O-]
not listed: [5] | [9] | [18]
inactive: all other assays above
